Laboratory results published in the supplement of paper PMC10849652.
About 7,900 targets were measured; listed, in parts, are those with a hit and a random draw of the rest. About 0.6% of all pairs of compound and target were hits. Unmarked numbers belong to inactive results.

Key:
Test in all cases: log2 fold change, soluble protein after heating vs DMSO (PISA); higher = thermal stabilisation; K562 cells, 10 uM, 30 min; active = over 0.2 and 3.5 SD of the protein, either way, in both replicates (recomputed)
bafetinib = compound: Cc1ccc(NC(=O)c2ccc(CN3CC[C@H](N(C)C)C3)c(C(F)(F)F)c2)cc1Nc1nccc(-c2cncnc2)n1 [bafetinib]
How it was run: (§1)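 K562 cells at 2×10^6 cells/mL were exposed to 10 μM compound for 30 min, then aliquots were heated for 3 min across 48°C-58°C, pooled, and extracted in PBS containing 0.5% NP-40 at 4°C. The supernatant after 21,000xg for 90 min was taken as soluble protein and measured by TMTpro 16plex LC-MS/MS with channel sums equalised. Thermal stability is reported relative to control samples, with values from duplicates. Fold changes are given on a log2 scale.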

[1] = compound: Cc1cccc(CC(=O)N2CCc3c2ccc(-c2cn(C)c4ncnc(N)c24)c3F)n1
How it was run: as §1

nilotinib = compound: Cc1cn(-c2cc(NC(=O)c3ccc(C)c(Nc4nccc(-c5cccnc5)n4)c3)cc(C(F)(F)F)c2)cn1 [nilotinib]
How it was run: as §1

[2] = compound: Cc1nc(Nc2n[nH]c3c2CN(C(=O)N[C@H](CN(C)C)c2ccccc2)C3(C)C)c2sccc2n1
How it was run: as §1

dasatinib = compound: Cc1nc(Nc2ncc(C(=O)Nc3c(C)cccc3Cl)s2)cc(N2CCN(CCO)CC2)n1 [dasatinib]
How it was run: as §1

[3] = compound: Cc1ncc(-c2ccnc(Nc3ccc(S(C)(=O)=O)cc3)n2)n1C(C)C
How it was run: as §1

[4] = compound: Cn1cc(-c2ccc3c(c2)CCN3C(=O)Cc2cccc(C(F)(F)F)c2)c2c(N)ncnc21
How it was run: as §1

[5] = compound: Cn1cc(-c2ccc3nnc(C(F)(F)c4ccc5ncccc5c4)n3n2)cn1
How it was run: as §1

tipifarnib = compound: Cn1cncc1[C@@](N)(c1ccc(Cl)cc1)c1ccc2c(c1)c(-c1cccc(Cl)c1)cc(=O)n2C [tipifarnib]
How it was run: as §1

[6] = compound: NC(=O)Nc1cc(-c2cccc(F)c2)sc1C(=O)N[C@H]1CCCNC1
How it was run: as §1

[7] = compound: NC(=O)c1cnc(N[C@@H]2CCCC[C@@H]2N)nc1Nc1cccc(-n2nccn2)c1
How it was run: as §1

[8] = compound: NCC(=O)Nc1ccc(-n2nc(C(F)(F)F)cc2-c2ccc3c(ccc4ccccc43)c2)cc1
How it was run: as §1

entinostat = compound: Nc1ccccc1NC(=O)c1ccc(CNC(=O)OCc2cccnc2)cc1 [entinostat]
How it was run: as §1

vorinostat = compound: O=C(CCCCCCC(=O)Nc1ccccc1)NO [vorinostat]
How it was run: as §1

citarinostat = compound: O=C(CCCCCCNC(=O)c1cnc(N(c2ccccc2)c2ccccc2Cl)nc1)NO [citarinostat]
How it was run: as §1

[9] = compound: O=C1NC(=O)C(c2cnc3ccccn23)=C1c1cn2c3c(cc(F)cc13)CN(C(=O)N1CCCCC1)CC2
How it was run: as §1

[10] = compound: c1cc(OCCN2CCCCC2)cc(-c2n[nH]c3ccc(-c4nnc[nH]4)cc23)c1
How it was run: as §1

mubritinib = compound: FC(F)(F)c1ccc(/C=C/c2nc(COc3ccc(CCCCn4ccnn4)cc3)co2)cc1 [mubritinib]
How it was run: as §1

[11] = compound: NC1(c2ccc(-c3nc4ccn5c(=O)[nH]nc5c4cc3-c3ccccc3)cc2)CCC1
How it was run: as §1

silmitasertib = compound: O=C(O)c1ccc2c(c1)nc(Nc1cccc(Cl)c1)c1ccncc12 [silmitasertib]
How it was run: as §1

Sequence of UniProt Q13362 (Q13362 whole entry, looked up): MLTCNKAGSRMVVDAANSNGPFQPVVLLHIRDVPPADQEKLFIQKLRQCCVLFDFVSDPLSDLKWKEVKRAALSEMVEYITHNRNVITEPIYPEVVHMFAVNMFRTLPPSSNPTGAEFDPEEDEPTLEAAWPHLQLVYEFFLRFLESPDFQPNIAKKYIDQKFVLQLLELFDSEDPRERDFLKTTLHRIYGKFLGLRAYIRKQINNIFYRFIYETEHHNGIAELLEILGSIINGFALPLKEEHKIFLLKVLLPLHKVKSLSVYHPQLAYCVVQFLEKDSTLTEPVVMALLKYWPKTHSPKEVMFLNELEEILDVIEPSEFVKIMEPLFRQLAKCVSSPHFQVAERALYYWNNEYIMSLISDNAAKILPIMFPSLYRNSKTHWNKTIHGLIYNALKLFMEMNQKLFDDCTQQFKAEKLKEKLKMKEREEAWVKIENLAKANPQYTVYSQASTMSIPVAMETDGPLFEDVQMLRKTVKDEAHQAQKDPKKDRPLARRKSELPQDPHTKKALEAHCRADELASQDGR
Sequence of UniProt Q7Z3K3 (Q7Z3K3 whole entry, looked up): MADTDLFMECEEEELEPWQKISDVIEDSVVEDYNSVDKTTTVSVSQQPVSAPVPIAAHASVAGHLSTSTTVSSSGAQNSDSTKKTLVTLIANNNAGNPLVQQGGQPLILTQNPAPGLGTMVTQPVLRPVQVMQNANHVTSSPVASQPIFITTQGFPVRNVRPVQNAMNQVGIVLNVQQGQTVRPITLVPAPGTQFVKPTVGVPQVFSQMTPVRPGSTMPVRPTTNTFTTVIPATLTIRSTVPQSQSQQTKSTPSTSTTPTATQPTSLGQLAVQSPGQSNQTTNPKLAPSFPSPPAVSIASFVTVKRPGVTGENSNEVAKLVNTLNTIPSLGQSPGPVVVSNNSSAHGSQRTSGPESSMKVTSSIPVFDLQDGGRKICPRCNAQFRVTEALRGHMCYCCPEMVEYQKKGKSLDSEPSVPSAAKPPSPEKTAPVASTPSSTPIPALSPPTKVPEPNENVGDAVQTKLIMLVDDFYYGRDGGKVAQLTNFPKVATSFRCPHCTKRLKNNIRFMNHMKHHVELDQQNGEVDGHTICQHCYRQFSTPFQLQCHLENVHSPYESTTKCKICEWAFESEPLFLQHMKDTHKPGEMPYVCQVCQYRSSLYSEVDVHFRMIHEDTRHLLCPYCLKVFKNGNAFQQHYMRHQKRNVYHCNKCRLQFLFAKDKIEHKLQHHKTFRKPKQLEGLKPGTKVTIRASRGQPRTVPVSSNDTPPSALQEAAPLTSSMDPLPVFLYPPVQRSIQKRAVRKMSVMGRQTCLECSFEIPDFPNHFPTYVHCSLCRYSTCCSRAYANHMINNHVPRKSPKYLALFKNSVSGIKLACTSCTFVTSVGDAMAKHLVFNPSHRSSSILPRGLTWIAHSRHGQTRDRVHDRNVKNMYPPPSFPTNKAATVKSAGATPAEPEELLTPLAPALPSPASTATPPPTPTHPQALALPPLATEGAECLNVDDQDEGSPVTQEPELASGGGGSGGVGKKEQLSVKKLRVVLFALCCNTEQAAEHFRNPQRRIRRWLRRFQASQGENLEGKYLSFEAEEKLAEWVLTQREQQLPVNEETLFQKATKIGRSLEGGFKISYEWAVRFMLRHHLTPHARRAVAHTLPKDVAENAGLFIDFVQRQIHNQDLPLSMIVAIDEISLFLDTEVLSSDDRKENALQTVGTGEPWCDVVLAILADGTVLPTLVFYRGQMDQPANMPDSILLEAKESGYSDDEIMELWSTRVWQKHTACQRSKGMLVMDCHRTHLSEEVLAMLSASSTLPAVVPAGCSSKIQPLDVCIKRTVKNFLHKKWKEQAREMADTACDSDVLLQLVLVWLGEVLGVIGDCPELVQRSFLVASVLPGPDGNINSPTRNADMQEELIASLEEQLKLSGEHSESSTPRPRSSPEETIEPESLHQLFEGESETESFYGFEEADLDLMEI
Sequence of UniProt Q9P1Y6 (Q9P1Y6 whole entry, looked up): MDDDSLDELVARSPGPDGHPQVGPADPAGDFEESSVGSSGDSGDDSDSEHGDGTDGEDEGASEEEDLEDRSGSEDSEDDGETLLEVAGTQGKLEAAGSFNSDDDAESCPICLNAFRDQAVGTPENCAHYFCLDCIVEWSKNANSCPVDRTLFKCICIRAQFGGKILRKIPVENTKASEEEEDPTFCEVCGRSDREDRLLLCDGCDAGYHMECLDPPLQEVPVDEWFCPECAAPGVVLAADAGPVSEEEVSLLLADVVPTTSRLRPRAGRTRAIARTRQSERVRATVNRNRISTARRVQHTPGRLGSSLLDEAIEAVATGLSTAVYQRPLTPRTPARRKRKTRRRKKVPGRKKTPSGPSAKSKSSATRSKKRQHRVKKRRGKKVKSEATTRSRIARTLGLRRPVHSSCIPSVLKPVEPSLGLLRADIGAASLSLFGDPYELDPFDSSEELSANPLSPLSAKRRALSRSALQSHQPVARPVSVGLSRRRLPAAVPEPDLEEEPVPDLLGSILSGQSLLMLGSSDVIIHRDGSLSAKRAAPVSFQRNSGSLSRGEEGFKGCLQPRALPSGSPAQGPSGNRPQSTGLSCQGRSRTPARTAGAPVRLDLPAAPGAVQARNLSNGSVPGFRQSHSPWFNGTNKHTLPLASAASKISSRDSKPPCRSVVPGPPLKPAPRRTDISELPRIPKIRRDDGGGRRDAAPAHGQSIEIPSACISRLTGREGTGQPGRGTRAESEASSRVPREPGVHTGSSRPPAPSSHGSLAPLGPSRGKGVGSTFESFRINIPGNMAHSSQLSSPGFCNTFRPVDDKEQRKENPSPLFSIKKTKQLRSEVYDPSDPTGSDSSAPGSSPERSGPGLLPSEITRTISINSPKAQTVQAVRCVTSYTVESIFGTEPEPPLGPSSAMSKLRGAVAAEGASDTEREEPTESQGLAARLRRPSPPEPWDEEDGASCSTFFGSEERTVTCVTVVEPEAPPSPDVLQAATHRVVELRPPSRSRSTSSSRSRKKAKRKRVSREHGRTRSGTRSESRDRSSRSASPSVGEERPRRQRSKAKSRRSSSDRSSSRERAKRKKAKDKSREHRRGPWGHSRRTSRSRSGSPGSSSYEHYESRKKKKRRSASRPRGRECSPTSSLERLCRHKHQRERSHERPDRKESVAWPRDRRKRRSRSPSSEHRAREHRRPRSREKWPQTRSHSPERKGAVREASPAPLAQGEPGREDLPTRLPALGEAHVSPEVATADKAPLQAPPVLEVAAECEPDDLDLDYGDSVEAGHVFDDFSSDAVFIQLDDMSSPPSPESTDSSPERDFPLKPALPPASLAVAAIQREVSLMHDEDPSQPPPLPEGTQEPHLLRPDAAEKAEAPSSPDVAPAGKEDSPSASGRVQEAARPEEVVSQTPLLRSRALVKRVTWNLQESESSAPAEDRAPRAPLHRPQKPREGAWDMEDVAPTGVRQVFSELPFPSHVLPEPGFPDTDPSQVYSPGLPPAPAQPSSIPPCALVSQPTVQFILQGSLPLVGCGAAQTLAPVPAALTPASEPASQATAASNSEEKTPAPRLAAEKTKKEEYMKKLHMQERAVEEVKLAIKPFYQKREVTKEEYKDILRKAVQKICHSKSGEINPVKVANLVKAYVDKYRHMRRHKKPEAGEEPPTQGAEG
Sequence of UniProt Q8NDX5 (Q8NDX5 whole entry, looked up): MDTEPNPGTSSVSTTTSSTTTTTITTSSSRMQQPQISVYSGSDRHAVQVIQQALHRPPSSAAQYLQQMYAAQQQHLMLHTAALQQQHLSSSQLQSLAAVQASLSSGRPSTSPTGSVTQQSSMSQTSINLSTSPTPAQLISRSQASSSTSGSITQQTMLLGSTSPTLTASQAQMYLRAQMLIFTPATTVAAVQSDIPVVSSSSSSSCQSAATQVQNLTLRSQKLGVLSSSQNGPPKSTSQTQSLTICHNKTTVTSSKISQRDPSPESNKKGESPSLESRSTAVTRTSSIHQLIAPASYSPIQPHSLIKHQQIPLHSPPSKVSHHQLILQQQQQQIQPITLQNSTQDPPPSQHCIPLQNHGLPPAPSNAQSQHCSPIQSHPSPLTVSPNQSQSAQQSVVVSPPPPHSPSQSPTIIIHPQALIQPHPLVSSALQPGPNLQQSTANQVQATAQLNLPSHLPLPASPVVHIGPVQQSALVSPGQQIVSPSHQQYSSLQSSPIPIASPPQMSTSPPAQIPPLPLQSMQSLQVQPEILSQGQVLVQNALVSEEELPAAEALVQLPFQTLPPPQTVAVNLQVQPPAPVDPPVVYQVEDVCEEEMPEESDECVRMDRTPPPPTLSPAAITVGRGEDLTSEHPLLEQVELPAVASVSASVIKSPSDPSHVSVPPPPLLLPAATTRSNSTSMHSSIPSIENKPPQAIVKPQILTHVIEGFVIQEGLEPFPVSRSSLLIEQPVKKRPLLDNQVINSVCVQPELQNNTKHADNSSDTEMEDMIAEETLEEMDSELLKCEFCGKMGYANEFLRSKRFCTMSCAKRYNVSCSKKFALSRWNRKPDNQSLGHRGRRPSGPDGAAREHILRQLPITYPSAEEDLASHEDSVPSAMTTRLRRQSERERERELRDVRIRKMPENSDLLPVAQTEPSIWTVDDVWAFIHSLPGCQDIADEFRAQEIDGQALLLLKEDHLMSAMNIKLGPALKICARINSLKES
Sequence of UniProt Q8TCG2 (Q8TCG2 whole entry, looked up): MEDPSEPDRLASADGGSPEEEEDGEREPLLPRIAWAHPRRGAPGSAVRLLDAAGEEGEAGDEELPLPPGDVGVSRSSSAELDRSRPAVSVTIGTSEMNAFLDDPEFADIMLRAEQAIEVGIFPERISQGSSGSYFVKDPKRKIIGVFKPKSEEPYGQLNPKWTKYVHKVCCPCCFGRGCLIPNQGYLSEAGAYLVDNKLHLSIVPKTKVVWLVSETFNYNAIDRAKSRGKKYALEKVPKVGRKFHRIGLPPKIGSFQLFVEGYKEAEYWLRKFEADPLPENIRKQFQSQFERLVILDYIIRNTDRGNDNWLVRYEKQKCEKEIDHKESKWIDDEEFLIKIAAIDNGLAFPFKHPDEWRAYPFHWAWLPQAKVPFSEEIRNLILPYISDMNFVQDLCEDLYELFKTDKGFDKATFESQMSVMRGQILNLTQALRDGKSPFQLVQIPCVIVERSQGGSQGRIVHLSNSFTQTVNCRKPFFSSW

Target	log2 fold change (bafetinib)	log2 fold change [1]	log2 fold change (nilotinib)	log2 fold change [2]	log2 fold change (dasatinib)	log2 fold change [3]	log2 fold change [4]	log2 fold change [5]	log2 fold change (tipifarnib)	log2 fold change [6]	log2 fold change [7]	log2 fold change [8]	log2 fold change (entinostat)	log2 fold change (vorinostat)	log2 fold change (citarinostat)	log2 fold change [9]	log2 fold change [10]	log2 fold change (mubritinib)	log2 fold change [11]	log2 fold change (silmitasertib)
PDSS2 (UniProt Q86YH6)	0.077	0.048	0.029	0.163	0.06	-0.154	0.052	0.02	-0.095	-0.108	-0.015	0.011	-0.009	0.041	0.018	0.026	-0.029			
PI4K2B (UniProt Q8TCG2)	-0.084	0	0.124	-0.052	-0.101	-0.167	0.11	0.146		0.092	0.704 (active)	-0.069	0.066	-0.021	0.075		0.111	0.053	-0.08	0.051
PMS2CL (UniProt Q68D20)			-0.189	-0.154		0.115		-0.128								0.062		-0.054	0.185	0.095
PNPLA4 (UniProt P41247)	-0.339		0.128	-0.019	-0.165	-0.001	0.156	0.078	-0.039	0	-0.118	0.131	-0.093		0.602		-0.071	0.826 (active)	-0.357	0.012
PCNX1 (UniProt Q96RV3)	-0.112		0.007	0.009		0			0.305			-0.043			-0.237	-0.14	-0.269	-0.019	0.042	-0.11
PEX5 isoform 4 (UniProt P50542)					0.139		0.219	-0.078		0.019	0.002	0.041	0			0.163				
PDE4DIP (UniProt E9PS60)							-0.007					-0.172			0.06		-0.051			
POLR2C (UniProt P19387)	0.012		-0.042	0.073	-0.031	0.3 (active)	0.003	-0.06	-0.081	-0.046	-0.026	-0.196	-0.031		0.017	-0.023	-0.195	-0.097	-0.131	0.118
PSMD8 (UniProt K7EK21)							-0.216													
PIAS4 (UniProt Q8N2W9)		0			-0.116			0.313	0.002					-0.014		-0.404		0.199	0.094	-0.271
POGZ (UniProt Q7Z3K3)		0.174			-0.318		0.072	0.061	-0.124	0.009	0.167	-0.028	-0.031	-0.186	-0.206	-0.114	-0.483 (active)			
PSMC1 (UniProt G3V4X1)		-0.579	-0.195	0.042		-0.046	0.066		0.479					0.168						
PUM1 (UniProt Q14671)		-0.202			-0.207		0.229				0.058			-0.037						
PHRF1 (UniProt Q9P1Y6)								0.084	0.159									-0.099	0.148	0.176
PIK3CD (UniProt O00329)	0.033						-0.228	0.074	0.031	0.086	0.014	-0.047	-0.008		-0.285	-0.092	0.143			
PSMA3 (UniProt G3V4X5)	0.159							0.174	0.067			-0.055								
PSD3 (UniProt Q9NYI0)			-0.117	0.029		0.014	-0.002	0.071	-0.062		-0.262 (active)	-0.113			0.017		-0.02	-0.035	-0.14	-0.095
PHC3 isoform 7 (UniProt Q8NDX5)	0.222		-0.187	0.01		0	0.018		-0.016	0.158			0.1		0.172	0.567 (active)	-0.014	0.191	-0.125	-0.018
PCBP2 (UniProt F8VZX2)	0.029		0.029	-0.112	-0.144	0.049	-0.022	-0.196										-0.153	0.158	0.193
PUF60 isoform 2 (UniProt Q9UHX1)	-0.089				-0.173		0.043	-0.103	-0.159		0.024	0.21						-0.257	-0.137	0.069
PPP2R5C isoform 2 (UniProt Q13362)	0.046							0.037							0.069		0.105	-0.057	-0.183	-0.064
